Screening results from PubChem BioAssay.
FBPA Giardia inh – Giardia lamblia aldolase inhibition; 290,000 tested, 0.71% active; purified Giardia FBPA; AID 2451; A8B2U2; Potency, µM (series often up to 59.6 µM), for inactives: at the highest dose activity, negative = inhibition, usual class: inhibitors; further: potency means the concentration at half of the fitted maximal effect; on the % scale 0 is the no-effect control and ±100 the full control effect; nearly all actives have a fitted effect of over 55% in size
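Giardia FBPA (40 nM reagent) was preincubated 10 min at RT with compound (up to 57.5 uM final), then substrate plus GAPDH/TPI/NAD/arsenate coupling system with diaphorase/resazurin was added; resorufin fluorescence (525/598 nm) was read after 20 min.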
CHX counter – affects cycloheximide protein synthesis inhibition readout, counter-screen | cell reporter, cycloheximide protein synthesis inhibition counterscreen | max response, % | 300,000 tested, 12% active; in the data active means max response mostly above about 13%, no sharp cut-off; inactive means mostly below about 14%; further: read at 38.3 µM for the half of the compounds with a filed dose; 0% is about no effect
LmPK inh – LmPK (Leishmania mexicana) enzyme inhibition; Q27686; purified LmPK, Kinase-Glo ATP luminescence, 1 h; Potency, µM (series often up to 57.5 µM), for inactives: at the top dose activity change, negative = inhibition, actives largely listed as inhibitors; 290,000 tested, 0.37% active; further: potency means the concentration at half of the fitted maximal effect; on the % scale 0 is the no-effect control and ±100 the full control effect
Target sequence (Q27686 whole entry, looked up): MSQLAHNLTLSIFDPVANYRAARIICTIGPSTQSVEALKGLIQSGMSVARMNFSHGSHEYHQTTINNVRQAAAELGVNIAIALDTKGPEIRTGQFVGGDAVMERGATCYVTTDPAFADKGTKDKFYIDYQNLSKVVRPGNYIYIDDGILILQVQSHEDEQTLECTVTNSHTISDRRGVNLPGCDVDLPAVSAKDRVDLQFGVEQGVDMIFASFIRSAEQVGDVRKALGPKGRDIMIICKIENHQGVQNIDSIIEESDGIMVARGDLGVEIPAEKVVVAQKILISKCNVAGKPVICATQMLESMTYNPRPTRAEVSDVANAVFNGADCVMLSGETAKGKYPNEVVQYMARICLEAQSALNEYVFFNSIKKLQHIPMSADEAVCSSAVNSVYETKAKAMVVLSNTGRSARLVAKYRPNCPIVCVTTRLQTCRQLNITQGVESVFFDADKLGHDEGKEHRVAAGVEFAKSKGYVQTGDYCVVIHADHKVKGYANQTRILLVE
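qHTS format; LmPK 0.1 nM; substrates PEP 0.5 mM and ADP 0.1 mM. One-hour room-temperature incubation, then coupled luciferase luminescence; 0.5 nM enzyme wells mark activation.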
Shiga toxin inh – inhibitors of Shiga toxin in Vero cells. Vero cells, Shiga toxin protein synthesis inhibition reporter. inhibition, % at 38.7 µM. 290,000 tested, 9.2% active; in the data active means inhibition mostly above about 28%, no sharp cut-off; inactive means mostly below about 43%; further: 0% is about no effect
RE007 growth inh – less growth of the S. pombe RE007 Vpr strain. S. pombe RE007 Vpr strain, BacTiter-Glo ATP luminescence, 24 h. Potency, µM (highest dose often 92.2 µM), without a hit: at the highest dose activity change, negative = less growth, actives largely listed as inhibitors. 360,000 tested, 0.21% active. AID 651644; active means well fitted falling curve with a large enough effect; inconclusive means small, poorly fitted or top-dose-only effect; inactive means no such curve, though single readings can be large or run the other way; further: potency means the concentration at half of the fitted maximal effect; on the % scale 0 is the no-effect control and ±100 the full control effect; nearly all actives have a fitted effect of over 50% in size
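Fission yeast RE007 carrying one integrated HIV-1 vpr copy, seeded at OD 0.01 in PMG+AL medium with 23 nL pinned compound. Grown 24 h at 30 degrees; viability read by BacTiter-Glo luminescence after 5 min.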
Tb PYK inh – inhibitors of Trypanosoma brucei pyruvate kinase | 410,000 tested, 0.12% active | Q57TT1 | TbPYK enzyme, Kinase-Glo Plus ATP luminescence, 45 min | Potency, µM (doses to about 76.8 µM), for the others: at the top dose activity, negative = inhibition, usual class: inhibitors; further: potency means the concentration at half of the fitted maximal effect; on the % scale 0 is the no-effect control and ±100 the full control effect; nearly all actives have a fitted effect of over 50% in size
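Assay buffer: 50 mM TEA pH 7.2, 100 mM KCl, 10 mM MgCl2, 0.05% BSA, 0.01% Tween-20. Pyruvate kinase from T. brucei plus substrate met compound, then ADP (130 uM final). Luminescence was read post 45 min RT.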
Starred values were filed as active, the others as inactive; ? = inconclusive; / = no result given. The sample as a whole holds a higher share of hits than the screen did. Unless noted, the call rests on the fitted dose curve; in most records, active means well fitted curve in the direction sought with a large enough effect; inconclusive means small, poorly fitted or top-dose-only effect, or another doubt; inactive means no such curve, though single readings can be large; an effect the other way counts as inactive or inconclusive.

SMILES | FBPA Giardia inh | CHX counter | LmPK inh | Shiga toxin inh | RE007 growth inh | Tb PYK inh
O=C(OCc1cc(=O)n2c3c(sc2n1)CCCC3)c1cccc(NC(=O)c2ccccc2F)c1 | / | / | / | / | / | 2%
Cc1cc(C(=O)CN2CCCCC2)c(C)n1-c1ccc(F)cc1 | 1% | 37* | -1% | 56* | 1% | -2%
C/C(CC(=O)Nc1c(C)cc(C)cc1C)=N\NC(=O)c1cnccn1 | -5% | 50* | -3% | 23 | / | -2%
O=C(Nc1ccc(-c2csnn2)cc1)C(Cl)(Cl)Cl | -1% | 37* | 1% | 111* | 2% | 0%
Cc1cccnc1NC(=O)Nc1ccccc1 | 1% | 27* | -2% | 49* | -14% | 0%
COc1ccc(C2N=C(N)Nc3nc4ccccc4n32)cc1 (stereo unspecified) | / | / | / | / | / | 4%
O=C(N/N=C/C1CC=CCC1)c1ccc(Cl)cc1O (stereo unspecified) | 0% | 28* | -2% | 51 | / | -4%
CN(CCc1ccccn1)C(=S)Nc1ccc(Cl)c(Cl)c1 | -10% | 10 | -3% | 6 | -7% | -1%
O=C1OCc2ccc(NC(=O)c3c(F)cccc3Cl)cc21 | / | 17* | -5% | 30 | -1% | 3%
CC(C)(C)C1CCc2c(sc3nc(-c4cc5cc(Br)ccc5oc4=O)[nH]c(=O)c23)C1 (stereo unspecified) | / | / | / | / | / | -2%
c1ccc(CNc2nc(-c3cccnc3)cs2)cc1 | -16% | 34* | 0% | 48 | 1% | 1%
O=C(COC(=O)c1ccccc1NC(=O)c1ccco1)NCCC1=CCCCC1 | 5% | 30* | -3% | 108 | 0% | -3%
Cc1cccc(NC2SC(=O)N(c3ccccc3)C2=O)c1 (stereo unspecified) | 5% | 53* | -13% | 71* | 4% | -10%
COc1ccc(-n2nc(C(=O)NCC(=O)N3CCC(C)CC3)c3ccccc3c2=O)c(OC)c1 | 10% | 16* | 1% | 40 | 2% | 0%
O=c1c(-c2cc(F)cc(F)c2)nc2cncnc2n1-c1ccccc1 | 5% | / | / | / | / | /
O=C(CSc1nnc(NC(=O)c2c(F)cccc2F)s1)Nc1ccccc1F | -2% | 6 | 1% | 7 | -17% | 0%
N#CCCn1c(=O)c(-c2cccs2)nc2cnc(N3CCOCC3)nc21 | 6% | / | / | / | / | /
CCOCCCNC(=O)c1[nH]c2cc(C)ccc2c1Sc1ccc(Cl)cc1 | / | / | / | / | / | 2%
Nc1cccc(-c2nc3ncccc3o2)c1 | 0% | 31* | -1% | 56* | 5% | 7%
CCCCN(C)CCNC(=O)C1CCN(c2nc3ccc(CC)cc3s2)CC1 | / | / | / | / | / | -4%
CCCCN1CC(O)=C(c2nc3ccccc3[nH]2)C1=N | -1% | 47* | 1% | 72 | 11% | -3%
Cc1ccccc1NC(=O)CCNC(=O)Cn1ccc2ccccc2c1=O | / | / | / | / | / | 5%
COc1ccc(C2/C(=C(/O)c3ccc4c(c3)CC(C)O4)C(=O)C(=O)N2CCN2CCOCC2)cc1 (stereo unspecified) | -3% | -2 | -3% | -17 | 79% | -3%
CC(=O)NCC1COc2ccccc2O1 (stereo unspecified) | 2% | 0 | -3% | 24 | 5% | 4%
NC(=O)c1ccc(NC(=O)C2COc3ccccc3O2)cc1 (stereo unspecified) | 26% | -2 | 0% | -2 | -17% | -7%
SMILES | FBPA Giardia inh | CHX counter | LmPK inh | Shiga toxin inh | RE007 growth inh | Tb PYK inh
CCn1c(C)cc(/C=C2/NC(=O)N(c3ccccc3)C2=O)c1C | -3% | 43* | -2% | 97* | -8% | -6%
O=c1cnc2cnc(N3CCOCC3)nc2n1C[C@H]1CCCO1 | 0% | / | / | / | / | -6%
CC(C)c1ccc(CNc2nc(-c3ccco3)nn2C(=O)c2ccc([N+](=O)[O-])cc2)cc1 | / | / | / | / | / | -1%
CC(=O)NNc1ncnc2c1cnn2-c1ccc(C)cc1 | 0% | 37* | 9% | 86* | -2% | -3%
CCn1c(NCc2ccc(N(C)C)cc2)nc2ccccc21 | 1% | 30* | -1% | 35* | -10% | -1%
COc1cccc([C@@H]2Oc3ccc(Br)cc3C[C@H]2OC(=O)NCCc2ccc(OC)c(OC)c2)c1 | 1% | / | / | / | / | /
CCCCCCCC(=O)OC[C@H](CO)OC(=O)CCCCCCC | 1% | / | / | / | / | /
COc1ccc(CCN2C(=O)CN(C3CCCCCC3)C(=O)C2c2ccc(Cl)cc2)cc1OC (stereo unspecified) | / | / | / | / | / | 2%
N#CC1=C2Sc3ccccc3N2CCCC1=O | 14% | 31 | 2% | 22 | 8% | 1%
COCC1CCCCN1Cc1cn[nH]c1-c1ccc(OC)cc1OC (stereo unspecified) | 1% | -2 | 3% | -6 | -4% | -1%
O=C(Nc1ccccc1Cl)O/N=C/c1ccc(F)cc1 | / | / | / | / | -7% | 0%
c1ccc(C2=NNC(=NCc3ccc4c(c3)OCO4)SC2)cc1 | 6% | 18* | -1% | 80* | 6% | -9%
CC(Cl)C(=O)c1ccc2c(c1)CCN2C(=O)C1CC1 (stereo unspecified) | -3% | 21* | 8% | 44 | 13% | 4%
CC(=O)Cn1ncc(N2CCCCC2)c(Cl)c1=O | -2% | 21* | 0% | 47 | -6% | 2%
CC(C)S(=O)(=O)c1csc(C(=O)Nc2ccc(F)cc2)c1N | -9% | 42* | 14µM* | 53 | ? | -12%
COc1ccc(S(=O)(=O)Nc2ccc3oc4c(c3c2)C(=O)CC(C)(C)C4)cc1 | / | / | / | / | / | 2%
O=S(=O)(NCc1ccccn1)c1cc(C(F)(F)F)ccc1Cl | -6% | -2 | -4% | 20 | -4% | 0%
O=C(CCNS(=O)(=O)c1cccs1)N1CCCCCC1 | 4% | 33* | 1% | 102* | -14% | -13%
COc1cc2c(cc1OC)CN(Cc1ccccc1)CC2 | ? | -3 | -3% | -1 | 8% | -8%
Cc1ccc(C2=C/C(=C/c3cccs3)C(=O)O2)cc1 | 3% | 22* | -3% | 25 | -24% | -6%
O=C(CCS(=O)(=O)c1ccccc1)Nc1ccccn1 | 10% | 8 | -2% | 9 | 13% | -9%
FC(F)(F)c1ccccc1-c1nc(-c2ccncc2)no1 | 6% | 40* | 1% | 47* | 6% | 0%
CC(C)(C)c1ccc(COc2ccsc2C(=O)O)cc1 | 26% | 21* | 3% | 35* | 70% | 2%
O=C(Nc1sc2c(c1C(=O)O)CCCC2)c1cccc(Cl)c1 | -25% | 50* | -3% | 98* | ? | 1%
COc1ccc(-c2noc(C3CCCN(C(=O)CCc4ccccc4)C3)n2)cc1 (stereo unspecified) | -1% | 14* | 3% | 23 | 0% | -1%
CC1CCc2c(sc3nnn(Cc4ccc(F)cc4)c(=O)c23)C1 (stereo unspecified) | / | / | / | / | / | -3%
Cc1c(Cl)cccc1NC(=O)CSc1nc(=O)n(Cc2ccncc2)c2c1CCC2 | / | / | / | / | / | -21%
CCC(=O)N1CCN(c2ccc(NC(=O)c3ccco3)cc2Cl)CC1 | -2% | 15* | -2% | 38 | 9% | -5%
COc1cc(C2NC(=O)NC(C)=C2C(=O)Nc2cc(C)cc(C)c2)ccc1O (stereo unspecified) | / | / | / | / | / | 3%
